# Results published in PubChem BioAssay (NCI).
# Where “and” joins values, the source holds several entries; their conditions need not be identical. Equal entries are not always repeated. Compounds without any hit were thinned out: in the full panel of roughly 79,000, 15% have a hit. Values without a mark were called inactive. Calls of active or inactive are those of the source. Rule as the data show it: active = growth inhibition above about 70%; inactive = the rest.
# Assays:
# [1] = NCI Yeast Anticancer Drug Screen. Data for the rad50 strain (AID 155);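 also: 0% = growth of vehicle-only cultures of the same strain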; settings: S. cerevisiae rad50 strain growth inhibition, hits give high values; at 50.0 µM unless noted
# Summary of the method: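 Growth of the mutant yeast was measured after compound exposure and referenced to vehicle-treated cultures.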
# [2] = NCI Yeast Anticancer Drug Screen. Data for the mec2-1 strain (AID 157); settings: S. cerevisiae mec2-1 strain, hits give high values; at 50.0 µM unless noted
# Summary of the method: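 Readout is yeast growth inhibition, normalised to vehicle-treated controls, in the mec2-1 strain exposed to compound.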
# [3] = NCI Yeast Anticancer Drug Screen. Data for the sgs1 mgt1 strain (AID 161);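 also: 0% = growth of cultures given vehicle only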; settings: S. cerevisiae sgs1 mgt1 strain, hits give high values; at 50.0 µM unless noted
# Summary of the method: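 Percent growth inhibition was derived by comparing compound-exposed mutant yeast with vehicle-exposed cultures. The strain carries alterations in DNA damage repair.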
# [4] = NCI Yeast Anticancer Drug Screen. Data for the cln2 rad14 strain (AID 165);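 also: 0% = growth equal to vehicle treated cultures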; settings: S. cerevisiae cln2 rad14 strain, hits give high values; at 50.0 µM unless noted
# Summary of the method: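 Relative to vehicle controls, growth inhibition of compound-treated cln2 rad14 yeast was recorded.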
# [5] = NCI Yeast Anticancer Drug Screen. Data for the bub3 strain (AID 167); settings: S. cerevisiae bub3 mutant strain, hits give high values; at 50.0 µM unless noted
# Summary of the method: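 Whole-cell yeast assay. The mutant strain was incubated with compounds, and growth inhibition was determined by comparison with vehicle-treated cells.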
# [6] = NCI Yeast Anticancer Drug Screen. Data for the mlh1 rad18 strain (AID 175); settings: S. cerevisiae mlh1 rad18 strain growth inhibition, hits give high values; at 50.0 µM unless noted
# Summary of the method: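 Test agents were incubated with a yeast strain of defined genotype (DNA damage repair defect). Inhibition of growth was derived by comparison with vehicle-exposed cultures.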
SMILES,growth inhibition [1],growth inhibition [2],growth inhibition [3],growth inhibition [4],growth inhibition [5],growth inhibition [6]
O=[N+]([O-])c1ccn(Cc2ccccc2)c1,-6.25%,2.95%,5.65%,-41.5%,-14.2%,9.5%
c1ccc(-c2cnoc2-c2ccccc2)cc1,14%,17.6%,7.15%,-19.8%,-18.7%,8.3%
C=C1C(=O)O[C@@H]2C[C@@]3(C)[C@H](O)CCC(=C)[C@@H]3C[C@H]12,-4.65%,25.1%,3.95%,17.1%,19.6%,5.5%
Nn1c(-c2cccc(Cl)c2)nc2ccccc2c1=O,-18.6%,5.45%,13%,25.7%,17.9%,36.8%
COc1ccc(/C=N/NC(=O)c2sc(=S)n(-c3ccccc3)c2N)cc1,2.9%,-0.45%,-40.1%,-16.9%,-17.1%,-7.5%
O=NNc1ccc(S(=O)(=O)c2ccc3ccccc3c2)cn1,31.7%,12.8%,-24.9%,-8.95%,-25.6%,-88.5%
CC(C)CCNc1ccccc1,1.55%,-7.65%,-9.85%,-2.8%,3.55%,0.45%
COc1cc(Nc2nc3ccc(C(F)(F)F)cc3nc2C(=O)O)cc(OC)c1OC,15.8%,20.3%,29.9%,48.7%,24.8%,10.3%
Cc1nc(Nc2ccc(Cl)cc2)c2cnn(-c3ccc(Cl)cc3)c2n1,-1.9%,-2.25%,-7.95%,-41%,-2.3%,-5.05%
CN1C(=O)CCC1c1nc2ccccc2[nH]1 (stereo unspecified),0.15%,9.95%,-3.05%,-17.9%,6.45%,20.4%
C=CCOC(=O)CCCC1=NC2=CC=CC3=NC(C)=NC(=N1)N23,-1.1%,2.35%,1.45%,12.2%,-17.3%,1.2%
O=P(O)(O)OP(=O)(O)O,-15.3%,-15.1%,-2.4%,-12.1%,-54.6%,25.8%
CC(=O)OCC1CCCC(C)C1COC(C)=O (stereo unspecified),2%,-8.7%,-16.1%,-24.1%,20.3%,-2.95%
CC(C)(CO)N=Cc1ccccc1O,-0.25%,-1.6%,-14.2%,-3.8%,-13.3%,6.35%
CCCCCSC(=O)C(N)=O,10.9%,7.45%,6.7%,-25.8%,-7.45%,4%
CC(=O)OCC1COC(c2ccc(C)cc2)O1 (stereo unspecified),12.9%,-2.1%,-13.8%,-2.5%,-4.45%,-11.8%
Cc1cc2nc3c(=O)[nH]c(=O)nc-3n(C/C=N/NC(N)=S)c2cc1C,5.75%,-7.65%,-5.05%,-45.1%,-12.8%,-2.7%
C=C1C(=O)OCC1C(=O)OCC (stereo unspecified),9.35%,7.7%,-0.35%,3.35%,-24.8%,14.2%
c1ccc(CCCNc2nnnc3ccccc23)cc1,-9.3%,-36.1%,-10.8%,-19.2%,-57.2%,-4.4%
CC(O)c1ccc[cH-]1.CC(O)c1ccc[cH-]1.[Fe+2] (stereo unspecified),-22%,4%,-5.55%,-33.1%,28.7%,5.7%
Cc1ccccc1C(c1ccccc1Cl)[N+](C)(C)C (stereo unspecified),35%,14.7%,27.1%,19.2%,-3.95%,43.1%

SMILES,growth inhibition [1],growth inhibition [2],growth inhibition [3],growth inhibition [4],growth inhibition [5],growth inhibition [6]
CCC(C)C(O)C(C(=O)O)C1CCCCC1 (stereo unspecified),31.6%,23.2%,15.4%,39.5%,23.9%,26%
Nc1[nH]c(=O)[nH]c(=O)c1[N+](=O)[O-],5.4%,-6.8%,-7.1%,-8.5%,-9.35%,-3.15%
Cc1ccc(S(=O)(=O)Nc2ccccc2-c2nc3ccc(C)cc3c(=O)o2)cc1,-5.35%,-24.7%,-7.8%,2.9%,-7.55%,-13.7%
N#C/C(=C/NC(N)=S)C(N)=O,-25.6%,10.3%,-16.4%,14.6%,-27.1%,20.7%
O=c1c2cc(O)c(O)cc2oc2cc(O)c(C3OC(CO)C(O)C(O)C3O)c(O)c12 (stereo unspecified),14.2%,1.1%,-27.7%,6.45%,-41.4%,-77.1%
N#C/C(=C\c1ccccc1)c1ccc(F)cc1,39.4%,42.1%,25.7%,18.4%,32.5%,25.8%
COCCOC(=O)c1ccc(C)cc1,9.8%,17.8%,10.6%,14.8%,12.1%,8.1%
CCN(CC)CCNc1ccc(COC(=O)NC)c2sc3ccccc3c(=O)c12,3.9%,-2.4%,-8.3%,-12.2%,-17.4%,-58.9%
O=c1n(-c2ccccc2)c(=O)n(-c2ccccc2)c(=O)n1-c1ccccc1,-2.2%,-13.2%,-17.1%,5%,7.45%,-14.7%
[O-]c1nn(-c2ccccc2)n[n+]1-c1ccccc1,-2.4%,-12.4%,-0.55%,-25%,-10.8%,-10%
CCN(CC)C(=S)Oc1ccc(OC(=S)N(CC)CC)cc1,30.6%,7.1%,-0.95%,-6.75%,-2.85%,-7.35%
C=CCC1(CN(C)C)CC/C(=C\c2cc(OC)c(OC)c(OC)c2)C1=O (stereo unspecified),-8.7%,-3.15%,-26%,-4.65%,-9.85%,20.2%
CC1=NN(C(=O)CC(=O)Nc2ccc(C)cc2)C(=O)C1N=Nc1ccc(S(=O)(=O)c2ccc(N=NC3C(=O)N(C(=O)CC(=O)Nc4ccc(C)cc4)N=C3C)cc2)cc1 (stereo unspecified),49.8%,36%,36.8%,21.2%,-1.2%,39.6%
CCCCCCCCSC(=N)N,23.9%,-14.1%,1.95%,18.1%,36.1%,10.7%
O=C(O)C1=Cc2ccccc2OC1,2.7%,-19.9%,-5.55%,-27.2%,-28.6%,-4.7%
N#Cc1ccccc1NC(=O)C(=O)c1c(O)c2ccccc2oc1=O,-13.8%,-6.8%,-16.1%,-16.9%,-12.2%,-25%
CC12Nc3ccccc3N1C(=O)c1ccccc12 (stereo unspecified),15.7%,6.15%,-34.8%,1.95%,-1%,-0.5%
Nc1ccc2c(O)cc(S(=O)(=O)O)cc2c1,39% and 26.9%,5.1% and 0.25%,4.5% and -20.9%,-29.1% and -73%,19.6% and 4.85%,3.7% and 10.4%
C[C@H](CCC1=NCCN1)[C@H]1CC[C@H]2[C@@H]3CC[C@@H]4C[C@H](O)CC[C@]4(C)[C@H]3CC[C@]12C,91.6% (active),92.8% (active),91.2% (active),91.6% (active),91.1% (active),91% (active)
Nc1c(C(=O)O)ccc(O)c1O,28.9%,20.5%,32.2%,7.95%,0.95%,9.8%
